Experimental data as given in PubChem BioAssay (NCATS).
Records with an inconclusive call do not appear. Calls of active or inactive are those of the source. The call rests on the fitted dose curve; in most records, active means well fitted curve in the direction sought with a large enough effect; inconclusive means small, poorly fitted or top-dose-only effect, or another doubt; inactive means no such curve, though single readings can be large; an effect the other way counts as inactive or inconclusive.

What was measured:
[1] = qHTS of pediatric cancer cell lines to identify multiple opportunities for drug repurposing: Primary screen for NB-EBc1 cells (AID 1347095); conditions: NB-EBc1 neuroblastoma viability, CellTiter-Glo luminescence, 48 h; series mostly up to 46 µM; further: potency means the concentration at half of the fitted maximal effect
In short: (§1)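 Plated cells (500-1,000 per well, growth media) were allowed to settle for 5 hours, treated with compound dilutions for 48 hours, then lysed with CellTiter-Glo for 15 min at room temperature before luminescence reading.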

[2] = qHTS of pediatric cancer cell lines to identify multiple opportunities for drug repurposing: Primary screen for U-2 OS cells (AID 1347096); conditions: U-2 OS viability, CellTiter-Glo luminescence, 48 h; series mostly up to 46 µM; further: nearly all actives have a fitted effect of over 50% in size
In short: (§2)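 Cells (500-1,000/well) in growth media were settled 5 h at 37 degrees C, then given compounds for 48 h. Viability was read as CellTiter-Glo luminescence. Primary runs used MIPE at 11 points (0.78 nM-46 µM) and NPC at 8 points (0.59 nM-46 µM); follow-ups used 11 points.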

[3] = qHTS of pediatric cancer cell lines to identify multiple opportunities for drug repurposing: Primary screen for Saos-2 cells (AID 1347097); conditions: Saos-2 viability, CellTiter-Glo ATP luminescence, 48 h; series mostly up to 46 µM; further: nearly all actives have a fitted effect of over 40% in size; further: potency means the concentration at half of the fitted maximal effect
In short: as §1

[4] = qHTS of pediatric cancer cell lines to identify multiple opportunities for drug repurposing: Primary screen for SK-N-SH cells (AID 1347098); conditions: SK-N-SH viability, CellTiter-Glo luminescence, 48 h; series mostly up to 57 µM; further: nearly all actives have a fitted effect of over 65% in size; further: potency means the concentration at half of the fitted maximal effect
In short: (§3)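 Cells (500-1,000/well) rested 5 h, then received compounds for 48 h; metabolically active cells were measured by CellTiter-Glo luminescence. Final concentrations spanned up to 46 µM (MIPE, 11-point) or 0.59 nM-46 µM (NPC, 8-point) in primary screens, 11-point in follow-ups.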

[5] = qHTS of pediatric cancer cell lines to identify multiple opportunities for drug repurposing: Primary screen for Rh18 cells (AID 1347102); conditions: Rh18 rhabdomyosarcoma viability, CellTiter-Glo luminescence, 48 h; series mostly up to 46 µM; further: nearly all actives have a fitted effect of over 65% in size
In short: as §2

[6] = qHTS of pediatric cancer cell lines to identify multiple opportunities for drug repurposing: Primary screen for control Hh wild type fibroblast cells (AID 1347106); conditions: Hh wild-type fibroblast viability, CellTiter-Glo luminescence, 48 h; series mostly up to 46 µM;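 further: a drop in luminescence marks cytotoxicity and a rise apparent proliferation; nearly all actives have a fitted effect of over 55% in size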
In short: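 Viability after 48 h compound treatment at 37C, 500-1,000 cells/well, read as ATP luminescence with CellTiter-Glo. Primary screens used 11-point (MIPE, 0.78 nM-46 µM) or 8-point (NPC, 0.59 nM-46 µM) final concentrations; follow-up screens used 11-point dilutions.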

[7] = qHTS of pediatric cancer cell lines to identify multiple opportunities for drug repurposing: Primary screen for Rh30 cells (AID 1347107); conditions: Rh30 rhabdomyosarcoma viability, CellTiter-Glo luminescence, 48 h; series mostly up to 46 µM; further: nearly all actives have a fitted effect of over 75% in size
In short: as §2

[8] = qHTS of pediatric cancer cell lines to identify multiple opportunities for drug repurposing: Primary screen for Rh41 cells (AID 1347108); conditions: Rh41 rhabdomyosarcoma viability, CellTiter-Glo luminescence, 48 h; series mostly up to 46 µM;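 further: luminescence drop marks cytotoxic hits; nearly all actives have a fitted effect of over 70% in size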
In short: as §1

[9] = qHTS of pediatric cancer cell lines to identify multiple opportunities for drug repurposing: Primary screen for LAN-5 cells (AID 1347100); conditions: LAN-5 neuroblastoma viability, CellTiter-Glo luminescence, 48 h; series mostly up to 46 µM; further: potency means the concentration at half of the fitted maximal effect
In short: as §2

[10] = qHTS of pediatric cancer cell lines to identify multiple opportunities for drug repurposing: Primary screen for NB1643 cells (AID 1347099); conditions: NB1643 neuroblastoma viability, CellTiter-Glo luminescence, 48 h; series mostly up to 46 µM; further: nearly all actives have a fitted effect of over 50% in size
In short: as §1

[11] = qHTS of pediatric cancer cell lines to identify multiple opportunities for drug repurposing: Primary screen for OHS-50 cells (AID 1347103); conditions: OHS-50 osteosarcoma viability, CellTiter-Glo luminescence, 48 h; series mostly up to 57.3 µM; further: nearly all actives have a fitted effect of over 40% in size; further: potency means the concentration at half of the fitted maximal effect
In short: as §3

[12] = qHTS of pediatric cancer cell lines to identify multiple opportunities for drug repurposing: Primary screen for MG 63 (6-TG R) cells (AID 1347105); conditions: MG 63 (6-TG R) viability, CellTiter-Glo, 48 h; series mostly up to 46 µM; further: nearly all actives have a fitted effect of over 50% in size
In short: as §1

[13] = qHTS of pediatric cancer cell lines to identify multiple opportunities for drug repurposing: Primary screen for RD cells (AID 1347104); conditions: RD rhabdomyosarcoma viability, CellTiter-Glo luminescence, 48 h; series mostly up to 46 µM; further: nearly all actives have a fitted effect of over 55% in size; further: potency means the concentration at half of the fitted maximal effect
In short: as §1

[14] = qHTS of pediatric cancer cell lines to identify multiple opportunities for drug repurposing: Primary screen for BT-12 cells (AID 1347101); conditions: BT-12 viability, CellTiter-Glo luminescence, 48 h; series mostly up to 57.3 µM; further: nearly all actives have a fitted effect of over 25% in size; further: potency means the concentration at half of the fitted maximal effect
In short: as §3

[15] = qHTS of pediatric cancer cell lines to identify multiple opportunities for drug repurposing: Confirmatory screen for SK-N-MC cells (AID 1347111); conditions: SK-N-MC cell viability;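 further: potency means the concentration at half of the fitted maximal effect; cells exposed to compound for 48 h before the readout; nearly all actives have a fitted effect of over 70% in size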
In short: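 Metabolically active cells were quantified by ATP-dependent luminescence (CellTiter-Glo, 15 min at room temperature) following 48 h treatment. Cells had been plated at 500-1,000 per well and settled for 5 h beforehand.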

[16] = qHTS of pediatric cancer cell lines to identify multiple opportunities for drug repurposing: Confirmatory screen for LAN-5 cells (AID 1347113); conditions: LAN-5 neuroblastoma cell viability; series mostly up to 45.9 µM; further: nearly all actives have a fitted effect of over 65% in size
In short: as §2

Measured: Potency

COc1cc(C(=O)OCCCN2CCCN(CCCOC(=O)c3cc(OC)c(OC)c(OC)c3)CC2)cc(OC)c1OC
inactive: [1] | [2] | [3] | [4] | [5] | [6] | [7] | [8]

CCCC(C(=O)OCCN(CC)CC)(c1ccccc1)c1ccccc1
active: [3] 26.6 µM | [4] 19.4 µM
inactive: [9] | [6]

CCC(=O)c1ccc2c(c1)N(CCCN(C)C)c1ccccc1S2
inactive: [1] | [2] | [10] | [6] | [8]
active: [4] 34.4 µM | [11] 30.9 µM

CNCCCN1c2ccccc2CCc2ccccc21
active: [4] 30.7 µM | [11] 15.5 µM
inactive: [2] | [3] | [9] | [6] | [8]

OC(CCN1CCCCC1)(c1ccccc1)C1CCCCC1 (configuration not stated)
inactive: [1] | [2] | [9] | [5] | [12] | [6] | [7] | [8]

CCc1cccc(N(C)C(N)=Nc2cccc3ccccc23)c1
active: [3] 18.8 µM | [11] 15.5 µM
inactive: [1] | [10] | [9] | [6] | [7]

OCCN1CCN(CC/C=C2/c3ccccc3Sc3ccc(C(F)(F)F)cc32)CC1
inactive: [1] | [8]
active: [4] 13.7 µM | [9] 23.7 µM | [11] 24.6 µM | [13] 26.6 µM

COc1cc2c(cc1OC)-c1cc(=Nc3c(C)cc(C)cc3C)n(C)c(=O)n1CC2
active: [11] 21.9 µM | [13] 23.7 µM
inactive: [2] | [5] | [6]

NC(N)=NC(=O)Cc1c(Cl)cccc1Cl
inactive: [2] | [3] | [4] | [10] | [9] | [5] | [6] | [7] | [8]

Nc1nc(N)c2nc(-c3ccccc3)c(N)nc2n1
inactive: [10] | [5] | [12] | [8] | [16]
active: [1] 8.41 µM | [9] 13.3 µM | [14] 13.8 µM | [13] 23.7 µM | [15] 3.69 µM

COc1ccc2c(c1OC)C(=O)O[C@@H]2[C@H]1c2c(cc3c(c2OC)OCO3)CCN1C
inactive: [2] | [10] | [5] | [11] | [13] | [12] | [7] | [8]

CC(=O)Oc1cc(C(C)C)c(OCCN(C)C)cc1C
inactive: [1] | [2] | [4] | [9] | [14] | [5] | [13] | [12] | [6] | [7] | [8]

Fc1ccc(C(c2ccc(F)cc2)N2CCN(C/C=C/c3ccccc3)CC2)cc1
inactive: [5] | [12] | [6] | [7] | [8]
active: [11] 17.4 µM

Cc1nc2sccn2c(=O)c1CCN1CCC(=C(c2ccc(F)cc2)c2ccc(F)cc2)CC1
inactive: [2] | [10] | [9] | [5] | [12] | [8]
